Results: PubChem BioAssay
Activity calls are given as the source filed them. Unless noted, the rule behind the calls is not given here.

Tests used:
[1] = compounds binding Alexa647 anti-His antibody – biochemical, small-molecule microarray, 635 nm fluorescence, artefact control for SMM control protein annotation, primary screen (AID 1128); details: higher = more signal;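 note: score merges feature fluorescence with signal-to-noise for each printed compound spot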
[2] = test system: Human papillomavirus type 1a E7 protein (residues 1-88); experiment: HPV1a E7 small-molecule binders, primary screen, biochemical, small-molecule microarray, residues 1-88, 635 nm (AID 1129); details: small-molecule microarray binding, fluorescence 635 nm; higher = more signal
[3] = target: Focal adhesion kinase 1 (Homo sapiens) (UniProt Q05397); experiment: PTK2 protein binding on printed compound slides – biochemical, small-molecule microarray, 635/667 nm fluorescence, BSA, DTT, primary screen (AID 1130); details: 635 nm fluorescence, higher = more signal;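 note: composite of spot emission at 667 nm and signal to noise over triplicate slides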
[4] = test system: Fibrinogen (Alexa647-labelled); experiment: Alexa647-fibrinogen binding to printed small molecules – biochemical, small-molecule microarray, 635/667 nm fluorescence, artefact control for SMM control-protein annotation, profiling panel (AID 1131); details: fibrinogen-A647 binding fluorescence, higher = more signal;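 note: z-score merges 667 nm fluorescence with per-spot signal-to-noise over triplicate slides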
[5] = target: Follistatin (Homo sapiens) (UniProt P19883); experiment: FST protein binding to printed compounds – biochemical, small-molecule microarray, 635/667 nm fluorescence, primary screen (AID 1132); details: 635 nm fluorescence, higher = more signal
[6] = target: Fibroblast growth factor 2 (Homo sapiens) (UniProt P09038); experiment: basic fibroblast growth factor binding to printed compounds – biochemical, small-molecule microarray, 635/667 nm fluorescence, primary screen (AID 1133); details: FGF2, fluorescence 635/667, higher = more signal
[7] = JC-1 mitochondrial potential readout, lung cancer cells – cell-based, A549, JC-1 fluorescence, basal, 24 h, 100 nL, profiling panel (AID 1138); details: higher = more signal;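 note: A549 lung adenocarcinoma cells under basal conditions with no added stimulus; test concentration not given here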
[8] = test system: Lefty1; experiment: Lefty1 protein binding to printed compounds – biochemical, small-molecule microarray, 635/667 nm fluorescence, primary screen (AID 1139); details: fluorescence 635/667, higher = more signal
[9] = test system: wheat germ agglutinin (Triticum aestivum), Alexa647-labelled; experiment: Alexa647-WGA lectin binding to printed small molecules – biochemical, small-molecule microarray, 635/667 nm fluorescence, artefact control for SMM control-protein annotation, profiling panel (AID 1140); details: WGA-A647 binding, 635 nm fluorescence, higher = more signal;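 note: score merges 667 nm feature emission with signal to noise over triplicate slides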
[10] = target: Luciferin 4-monooxygenase (Photinus pyralis) (UniProt P08659); experiment: inhibition of purified Photinus pyralis luciferase – biochemical, luminescence, purified enzyme, 2006 set, primary screen (AID 1141); details: purified firefly luciferase, SteadyGlo luminescence, 30 min; higher = more signal, called active from +8 up or from −8 down;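 note: cell-free assay with purified firefly luciferase at 100 ng per well in PBS; test concentration not given here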
[11] = test system: Wnt5a (protein binding on small-molecule microarray); experiment: small molecules binding Wnt5a protein – biophysical, small-molecule microarray, 635/667 nm fluorescence, primary screen (AID 1142); details: 635 nm fluorescence, higher = more signal;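 note: fluorescence read at 667 nm with signal to noise per printed feature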
[12] = ATP-based viability of Huh7 replicon cells – cell-based, CellTiter-Glo luminescence, basal, 48 h, cytotoxicity control for HCV replication inhibitor project, primary screen (AID 1143); details: higher = more signal, called active from +8 up or from −8 down;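 note: Huh7 hepatoma cells carrying a hepatitis C replication reporter with no stimulus; test concentration not given here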
[13] = Pseudomonas biofilm growth suppression – PAO1 strain, BacTiter-Glo luminescence, LB-PBS, primary screen (AID 1144); details: P. aeruginosa PAO1 biofilm, 12 h, higher = more signal
[14] = basal CRE-LacZ reporter activity in PC12 – cell-based, unstimulated, primary screen (AID 1145); details: no forskolin, luminescence, 4.5 h, higher = more signal, called active from +8 up or from −8 down
[15] = forskolin-driven CRE-LacZ activity in PC12 – cell-based, CRE-LacZ reporter, forskolin-stimulated, primary screen (AID 1146); details: luminescence, 4.5 h, higher = more signal, called active from +8 up or from −8 down;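 note: PC12 cells with 6xCRE LacZ reporter stimulated by forskolin 10 µM; beta-galactosidase reporter signal reflecting CREB driven transcription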
[16] = target: Streptavidin (Streptomyces avidinii) (UniProt P22629); experiment: compounds binding control protein streptavidin – biophysical, small-molecule microarray, 635/667 nm fluorescence, artefact control for SMM compound annotation, primary screen (AID 1147); details: higher = more signal;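 note: signal reflects streptavidin binding to arrayed compounds as a control protein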
[17] = probe aInhba binding on compound microarray – biochemical, small-molecule microarray, 635/667 nm fluorescence, primary screen (AID 1148); details: higher = more signal;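 note: score merges 667nm spot fluorescence with signal-to-noise for antibody binding to printed compounds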
[18] = target: Torsin-1A (Homo sapiens) (UniProt O14656); experiment: TOR1A wild-type binding on microarray – cell lysate, small-molecule microarray, lysate, 635/667 nm, primary screen (AID 1149); details: COS7 hTOR1A-WT lysate, 635 nm fluorescence, higher = more signal
[19] = target: Torsin-1A (Homo sapiens) (UniProt O14656); experiment: torsin A mutant lysate binding on microarrays – cell lysate, small-molecule microarray, COS7 lysate, 635/667 nm fluorescence, primary screen (AID 1150); details: COS7 hTOR1A mutant lysate, 635 nm fluorescence, higher = more signal;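 note: score pools 667 nm emission and signal to noise measuring lysate protein binding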
[20] = test system: Sonic hedgehog protein (Shh); experiment: Sonic hedgehog microarray binding compounds – biochemical, small-molecule microarray, 635/667 nm fluorescence, primary screen (AID 1151); details: 635 nm fluorescence, higher = more signal;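 note: Shh protein binding to compounds spotted on small-molecule microarray slides; score combines spot fluorescence intensity with signal-to-noise across triplicate slides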

Chain of Fibroblast growth factor 2 (Homo sapiens) (P09038 whole entry, looked up): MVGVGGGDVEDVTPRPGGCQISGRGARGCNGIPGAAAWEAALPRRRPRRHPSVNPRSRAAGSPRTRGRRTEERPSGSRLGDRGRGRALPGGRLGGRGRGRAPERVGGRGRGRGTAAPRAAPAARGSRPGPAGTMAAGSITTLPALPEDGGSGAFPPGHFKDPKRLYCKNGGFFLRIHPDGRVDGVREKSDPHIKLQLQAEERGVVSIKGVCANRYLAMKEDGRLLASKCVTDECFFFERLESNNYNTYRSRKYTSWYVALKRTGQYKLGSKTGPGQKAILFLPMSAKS
Chain of Follistatin (Homo sapiens) (P19883 whole entry, looked up): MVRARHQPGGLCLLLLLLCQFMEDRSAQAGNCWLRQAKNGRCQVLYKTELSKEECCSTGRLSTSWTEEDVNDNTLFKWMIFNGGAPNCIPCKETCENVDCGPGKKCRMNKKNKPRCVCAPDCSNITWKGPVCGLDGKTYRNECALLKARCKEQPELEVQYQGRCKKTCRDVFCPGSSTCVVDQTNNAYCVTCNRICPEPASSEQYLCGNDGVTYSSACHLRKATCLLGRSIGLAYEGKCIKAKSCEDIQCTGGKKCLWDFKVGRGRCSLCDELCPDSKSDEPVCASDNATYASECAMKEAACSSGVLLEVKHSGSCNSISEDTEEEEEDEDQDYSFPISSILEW
Chain of Focal adhesion kinase 1 (Homo sapiens) (Q05397 whole entry, looked up): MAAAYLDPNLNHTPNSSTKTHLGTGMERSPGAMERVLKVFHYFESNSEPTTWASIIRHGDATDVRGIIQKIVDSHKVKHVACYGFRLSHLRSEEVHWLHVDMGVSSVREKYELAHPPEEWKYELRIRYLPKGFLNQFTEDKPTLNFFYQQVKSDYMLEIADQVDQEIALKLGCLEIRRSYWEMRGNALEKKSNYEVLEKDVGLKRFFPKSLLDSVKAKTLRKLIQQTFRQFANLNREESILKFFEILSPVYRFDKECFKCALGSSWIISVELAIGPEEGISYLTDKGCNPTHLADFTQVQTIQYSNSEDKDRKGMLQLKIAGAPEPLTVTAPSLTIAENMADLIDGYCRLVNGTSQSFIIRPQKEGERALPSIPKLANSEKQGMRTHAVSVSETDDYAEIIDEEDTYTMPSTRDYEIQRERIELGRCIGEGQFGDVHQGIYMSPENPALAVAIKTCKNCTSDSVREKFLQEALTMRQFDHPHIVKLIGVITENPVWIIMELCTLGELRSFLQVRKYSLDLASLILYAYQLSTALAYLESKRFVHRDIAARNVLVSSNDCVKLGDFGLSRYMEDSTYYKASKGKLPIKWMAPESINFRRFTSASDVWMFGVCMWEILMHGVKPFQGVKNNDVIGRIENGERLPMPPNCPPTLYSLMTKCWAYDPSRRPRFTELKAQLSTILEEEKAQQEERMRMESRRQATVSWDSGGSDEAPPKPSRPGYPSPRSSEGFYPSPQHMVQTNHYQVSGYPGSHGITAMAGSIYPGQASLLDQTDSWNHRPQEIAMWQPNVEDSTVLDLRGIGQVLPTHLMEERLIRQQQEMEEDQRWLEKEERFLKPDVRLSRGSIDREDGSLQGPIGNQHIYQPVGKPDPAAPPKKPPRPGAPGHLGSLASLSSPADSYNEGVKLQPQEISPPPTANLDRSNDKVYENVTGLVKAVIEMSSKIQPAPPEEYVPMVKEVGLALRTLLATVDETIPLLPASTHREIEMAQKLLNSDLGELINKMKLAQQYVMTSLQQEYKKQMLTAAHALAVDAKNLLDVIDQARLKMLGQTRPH
Chain of Luciferin 4-monooxygenase (Photinus pyralis) (P08659 whole entry, looked up): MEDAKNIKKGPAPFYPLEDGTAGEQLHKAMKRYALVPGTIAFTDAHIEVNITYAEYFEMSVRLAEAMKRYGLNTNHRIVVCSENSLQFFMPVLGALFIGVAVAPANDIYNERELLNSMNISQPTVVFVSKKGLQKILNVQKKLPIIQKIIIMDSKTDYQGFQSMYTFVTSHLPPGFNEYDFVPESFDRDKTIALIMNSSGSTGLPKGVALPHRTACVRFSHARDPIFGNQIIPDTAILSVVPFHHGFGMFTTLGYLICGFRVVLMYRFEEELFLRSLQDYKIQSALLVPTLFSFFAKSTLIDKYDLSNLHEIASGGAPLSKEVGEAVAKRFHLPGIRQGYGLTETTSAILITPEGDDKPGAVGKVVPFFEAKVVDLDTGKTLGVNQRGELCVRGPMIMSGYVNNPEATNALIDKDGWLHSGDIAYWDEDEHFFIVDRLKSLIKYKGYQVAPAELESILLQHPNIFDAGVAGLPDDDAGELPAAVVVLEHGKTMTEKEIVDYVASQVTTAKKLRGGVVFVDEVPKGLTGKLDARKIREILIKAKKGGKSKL
Chain of Streptavidin (Streptomyces avidinii) (P22629 whole entry, looked up): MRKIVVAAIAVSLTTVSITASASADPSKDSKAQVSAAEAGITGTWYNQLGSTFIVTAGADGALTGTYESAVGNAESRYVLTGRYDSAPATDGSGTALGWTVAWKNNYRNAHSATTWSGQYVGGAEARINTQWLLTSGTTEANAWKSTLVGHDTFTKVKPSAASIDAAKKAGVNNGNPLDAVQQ
Chain of Torsin-1A (Homo sapiens) (O14656 whole entry, looked up): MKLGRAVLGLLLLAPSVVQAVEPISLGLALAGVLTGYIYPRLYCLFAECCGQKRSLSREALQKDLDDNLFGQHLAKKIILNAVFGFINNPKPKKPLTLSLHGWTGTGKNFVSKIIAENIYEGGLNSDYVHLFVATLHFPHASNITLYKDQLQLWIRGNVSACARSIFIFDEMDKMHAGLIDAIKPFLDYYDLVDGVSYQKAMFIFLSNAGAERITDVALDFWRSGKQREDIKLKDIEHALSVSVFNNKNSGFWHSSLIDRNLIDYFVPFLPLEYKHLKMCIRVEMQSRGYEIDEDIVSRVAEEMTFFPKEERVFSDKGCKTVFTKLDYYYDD

| Structure (SMILES) | composite z-score [1] | composite z-score [2] | composite z-score [3] | composite z-score [4] | composite z-score [5] | composite z-score [6] | z-score [7] | composite z-score [8] | composite z-score [9] | z-score [10] | composite z-score [11] | z-score [12] | z-score [13] | z-score [14] | z-score [15] | composite z-score [16] | composite z-score [17] | composite z-score [18] | composite z-score [19] | composite z-score [20] |
| --- | --- | --- | --- | --- | --- | --- | --- | --- | --- | --- | --- | --- | --- | --- | --- | --- | --- | --- | --- | --- |
| [N-]=[N+]=Nc1ccccc1C[C@]1(C(N)=O)N=C(c2ccc(OCCCO)cc2)O[C@H]1c1ccccc1 | 2.45 | 1.2 | -0.155 | 1.01 | 0.371 | -0.768 | 0.518 | -0.364 | 1.23 | -1.53 (inactive) | 0.498 | -2.27 (inactive) | -0.726 (inactive) | 1.31 (inactive) | -0.723 (inactive) | 0.665 | 0.0516 | 0.644 | -0.0736 | -1.98 |
| C=CCNC(=O)[C@@H]1[C@H]2C(=O)O[C@H](c3ccccc3)[C@H](c3ccccc3)N2[C@H](c2ccc(OCCO)cc2)[C@@]12C(=O)Nc1ccc(C#Cc3ccc(OC)cc3)cc12 | 0.785 | 1.18 | 0.452 | 0.798 | 1.42 | 0.989 | -1.87 | 1.57 | 1.17 | -0.398 (inactive) | 0.233 | -4.16 (inactive) | -0.486 (inactive) | -0.195 (inactive) | 0.236 (inactive) | 1.01 | 0.0125 | 0.406 | 0.602 | 1.64 |
| CCOC(=O)[C@H]1C/C=C/C[C@H](C(=O)OCC)C(=O)O[C@H]2[C@@H](OC)O[C@H](CO)[C@@H](OC(=O)Nc3cccc(F)c3)[C@@H]2OC1=O | 1.82 | 0.712 | 0.154 | 0.966 | 0.247 | 0.0815 | -2.01 | 1.11 | 0.452 | -1.14 (inactive) | 0.39 | -6.52 (inactive) | -0.509 (inactive) | 0.765 (inactive) | -0.848 (inactive) | 0.555 | 0.83 | -0.24 | 0.118 | 0.849 |
| COCC(=C=CC[C@H](O)c1ccccc1OCCO)C[C@H](O)c1cc(Cl)cc(Cl)c1O | -0.058 | 0.914 | 0.469 | 0.974 | 0.888 | 1.59 | -0.54 | 0.685 | 0.351 | -1.28 (inactive) | 0.626 | -8.22 (active) | 0.421 (inactive) | 24.4 (active) | -0.753 (inactive) | 0.423 | -0.0877 | -0.256 | 1.72 | 1.37 |
| CCOC(=O)C[C@H]1[C@H](OC(=O)c2cc3ccccc3oc2=O)[C@@H](NC(=O)C2CCCCC2)c2cc(OCCCO)ccc2N1C(=O)c1ccccc1 | 0.127 | 0.942 | 0.711 | 0.799 | 0.786 | 1.48 | -0.353 | 0.558 | 0.667 | -0.196 (inactive) | -0.0359 | -3.06 (inactive) | 0.838 (inactive) | 11 (active) | -1.65 (inactive) | 0.191 | -0.0245 | 0.046 | 0.159 | 0.705 |
